# High-throughput results (PubChem BioAssay)
# This is a sample that favours compounds with a hit; in the whole collection about 12% have one here.
# AmpC no deterg = blocks E. coli AmpC beta-lactamase in detergent-free assay | AmpC nitrocefin hydrolysis, absorbance 480 nm, 0.0001% Triton | Potency, µM (titrated, usually from 57.1 µM), inactives show top-dose activity change, negative = inhibition, hits mostly inhibitors | actives 0.52% (n = 330,000) | AID 485341;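 further: plate controls were no compound for no effect and no enzyme for full effect; nearly all actives have a fitted effect of over 20% in size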
# Target sequence (P00811 whole entry, looked up): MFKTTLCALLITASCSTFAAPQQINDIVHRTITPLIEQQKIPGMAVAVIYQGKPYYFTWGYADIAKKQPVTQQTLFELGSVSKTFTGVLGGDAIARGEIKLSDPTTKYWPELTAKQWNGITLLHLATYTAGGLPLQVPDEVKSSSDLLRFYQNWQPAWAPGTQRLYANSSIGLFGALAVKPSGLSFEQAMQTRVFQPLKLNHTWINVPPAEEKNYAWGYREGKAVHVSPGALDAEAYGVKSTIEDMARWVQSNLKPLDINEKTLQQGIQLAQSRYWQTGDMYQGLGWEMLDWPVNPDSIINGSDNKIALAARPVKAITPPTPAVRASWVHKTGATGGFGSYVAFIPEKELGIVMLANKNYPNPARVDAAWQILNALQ
#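 20 mM phosphate pH 7.0 + 0.01% (detergent screen) or 0.0001% Triton X-100; 5.3 nM AmpC reagent; cpd preinc 15 min RT; nitrocefin (800 uM stock) to start; A480 q20 s × 4 min; Activity was normalised to no-enzyme and no-compound control wells.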
# Pf growth 48h = inhibits P. falciparum growth in the first generation, 48 h; P. falciparum luciferase growth in erythrocytes, 48 h; Potency, µM (series often up to 28.7 µM), for the others: at the highest dose activity change, negative = inhibition, most hits filed as inhibitors; actives 5.9% (n = 310,000); AID 504832; further: on the % scale 0 is the no-effect control and ±100 the full control effect
#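 Parasite viability was followed by luminescence of a genomically integrated firefly luciferase. Cultures held 0.1% parasitemia at 2% hematocrit (final), incubated under 5% CO2 at 37 C.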
# AmpC inh detg = AmpC beta-lactamase inhibition with detergent present; P00811; AmpC hydrolysis of nitrocefin, absorbance 480 nm, 0.01% Triton; Potency, µM (highest dose often 114 µM), inactives show at the top dose activity change, negative = inhibition, most hits filed as inhibitors; actives 0.041% (n = 370,000); AID 485294;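 further: 0% = no-compound wells and -100% = no-enzyme wells; nearly all actives have a fitted effect of over 25% in size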
#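 AmpC (5.3 nM in the dispensed reagent) in 20 mM phosphate pH 7.0 with 0.01% (detergent screen) or 0.0001% Triton X-100 was preincubated with compounds for 15 min at room temperature. Nitrocefin was then added from an 800 uM solution, and hydrolysis was followed at 480 nm.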
# Sm TGR block = blocks Schistosoma mansoni thioredoxin glutathione reductase; AID 485364; Q962Y6; purified TGR, DTNB reduction, TNB absorbance 405 nm; Potency, µM (doses to about 114 µM), for inactives: top-dose activity change, negative = inhibition, usual class: inhibitors; actives 3% (n = 360,000); further: on the % scale 0 is the no-effect control and ±100 the full control effect; nearly all actives have a fitted effect of over 60% in size
#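 TGR 20 nM + NADPH 100 uM (dispensed conc.), cpd preinc 15 min RT; start with NADPH (500 uM addition) then DTNB (15 mM addition). Kinetic TNB absorbance, 405 nm filter. Four-parameter Hill fit across titration.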
# Pf growth 96h = P. falciparum growth inhibition at 96 hours. Potency, µM (series often up to 28.7 µM), inactives show top-dose activity change, negative = inhibition, usual class: inhibitors. actives 6.9% (n = 320,000). P. falciparum luciferase reporter growth, 96 h. AID 504834; further: on the % scale 0 is the no-effect control and ±100 the full control effect
#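 Erythrocytes infected with luciferase-expressing P. falciparum were dispensed at 2% hematocrit and 0.05% parasitemia (final), then incubated with compounds 96 hours at 37 C in 5% CO2. Luminescence after detection reagent addition reported growth.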
# SARS PLpro yeast = blocks SARS-CoV papain-like protease in a yeast assay | S. cerevisiae expressing SARS-CoV PLpro, growth rescue | Potency, µM (highest dose often 32.9 µM), inactives show at the highest dose activity, positive = growth rescue, most hits filed as activators | actives 0.19% (n = 330,000); calls by dose curve; further: 0% is about no effect; nearly all actives have a fitted effect of over 55% in size
# Starred values were filed as active, the others as inactive; ? = inconclusive; / = no result given; [ ] = another dose, or the depositor's remark. Unless noted, the call rests on the fitted dose curve; in most records, active means well fitted curve in the direction sought with a large enough effect; inconclusive means small, poorly fitted or top-dose-only effect, or another doubt; inactive means no such curve, though single readings can be large; an effect the other way counts as inactive or inconclusive. Potency means the concentration at half of the fitted maximal effect.
SMILES,AmpC no deterg,Pf growth 48h,AmpC inh detg,Sm TGR block,Pf growth 96h,SARS PLpro yeast
O=C(CN1CCOCC1)c1ccc(Br)cc1,-13%,22%,-4%,35µM*,64%,-4%
CCC(C(=O)Nc1ccccc1F)n1nc(C)c2c(C)n(-c3ccccc3)nc2c1=O (stereo unspecified),14%,?,5%,9%,15µM*,3%
O=C(Nc1cccc(-c2nc3ccccc3o2)c1)c1ccc(-c2ccc(Br)cc2)o1,/,/,6%,40µM*,/,/
COc1ccccc1NC(=O)c1ccc2c(=O)n3c(nc2c1)CCC3,-16%,36%,0%,-35%,?,/
COc1ccc(N2C(=O)/C(=C/c3ccc([N+](=O)[O-])cc3)C=C2c2ccccc2)cc1,-29%,?,?,-21%,13µM*,2%
C/C=C/C=C/C(=O)Nc1cccc(C2=NOC3(C2)C[C@H](C(N)=O)N(C(=O)CC(c2ccccc2)c2ccccc2)C3)c1 (stereo partly specified),120%,?,5%,?,?,0%
CC1(CO)COC2(OC1)C(=O)Nc1ccccc12 (stereo unspecified),-19%,-20%,-5%,-4%,?,1%
COc1cccc(C2CC(c3c(Cl)cccc3Cl)n3nc(N)nc3N2)c1 (stereo unspecified),5.6µM*,?,?,4%,13µM*,-2%
COc1cccc(C(=O)Nc2nnc(Cc3ccc(OC)c(OC)c3)s2)c1,-3%,12µM*,2%,5%,0%,1%
CCCCNC(=O)c1onc(CSc2ccc(F)c(F)c2)c1C(=O)O,-20%,0%,?,7%,19%,-5%
CCc1cccc(C)c1NC(=O)Cn1cc2c(n1)CCCC2,/,/,22%,6%,/,/
CCN(CC)CCCC(C)NC(=O)c1cccc(S(=O)(=O)N2CCc3ccccc32)c1 (stereo unspecified),16%,0%,4%,16µM*,-5%,-1%
CCOc1ccccc1C1C2=C(COC2=O)Nc2cc3c(cc21)OCO3 (stereo unspecified),-37%,?,10%,0%,10µM*,-1%
O=S(=O)(c1cccc(F)c1)N1CCC(Oc2ccc(-n3cnnn3)cc2)CC1,/,/,17%,7%,/,/
COc1ccc(NC(=O)CN(C)C(=O)c2cn(-c3ccccc3)nc2-c2ccc(Cl)cc2)cc1,13%,10µM*,-1%,-3%,?,-10%
CC(C)NS(=O)(=O)c1cc(F)ccc1CN1C(=O)c2cccnc2C1=O,-1%,-9%,-12%,2%,2.1µM*,1%
COc1cccc(CNC(=O)C2=C(C)C(=O)OC23CCC(C)CC3)c1 (stereo unspecified),13%,?,1%,2%,1%,-1%
Cc1ccc2nc(N)[nH]c(=O)c2c1Sc1ccncc1,/,4.8µM*,/,/,2.1µM*,/
Cc1ccc2nc(N(CCCN(C)C)C(=O)c3cc4ccccc4oc3=O)sc2c1,191%,?,-4%,-7%,10µM*,4%
COc1ccc(/C=C2/SC(=S)N(CCCC(=O)Nc3cccc(O)c3)C2=O)cc1,-43%,15µM*,-5%,-8%,?,2%
O=S(=O)(c1ccc(F)cc1)N(CCO)CC(O)Cn1c2ccccc2c2ccccc21 (stereo unspecified),103%,15µM*,-12%,0%,?,-5%
Cc1ccc(-c2nnc(SCc3ccccc3)o2)cc1,/,/,-3%,4%,/,/
O=C(CSc1ncnc2scc(-c3ccccc3)c12)N1CCN(Cc2ccc3c(c2)OCO3)CC1,37%,-1%,2%,3%,?,-8%
COc1ccc2c(c1)C(C1=C(O)CC(C)(C)CC1=O)C1=C(CC(C)(C)CC1=O)O2 (stereo unspecified),-20%,/,-9%,-26%,-25%,17%
CC(C)c1cc(NC(=O)CCl)on1,-13%[11.4 µM],3.3µM*,?,13µM*,?,16%
SMILES,AmpC no deterg,Pf growth 48h,AmpC inh detg,Sm TGR block,Pf growth 96h,SARS PLpro yeast
COc1ccccc1CNc1nc2ccc(C)cc2n2nnnc12,/,/,-3%,1%,/,/
COC(=O)C1=C(c2ccc(F)cc2OCc2ccccc2)C[C@@H]2CC[C@H]1N2C(=O)NCCc1ccc(F)cc1,-6%,12µM*,2%,3%,?,-6%
COc1ccc2c(c1)CC(C(=O)NCCCN1CCN(c3ccc(F)cc3)CC1)CO2 (stereo unspecified),/,/,11%,-10%,/,/
O=C(Cn1c(=O)n(Cc2ccc3c(c2)OCO3)c(=O)c2ccc(C(=O)NC3CCCCC3)cc21)Nc1ccccc1F,/,/,2%,-1%,/,/
COc1ccc2c(-c3ccc(S(N)(=O)=O)cc3)c(-c3ccc(S(C)(=O)=O)cc3)sc2c1,1%,/,/,/,/,-3%
CN(C)CCCNS(=O)(=O)c1ccc(NC2CCCCCC2)c([N+](=O)[O-])c1,104%,?,-2%,1%,?,-1%
COc1cccc(C2C3=C(N=c4s/c(=C\c5ccccc5O)c(=O)n42)c2ccccc2CC3)c1OC (stereo unspecified),-20%,1.9µM*,-2%,3%,2.9µM*,-2%
CCN(c1ccccc1C)S(=O)(=O)c1nnc(NC(=O)c2ccccc2C)s1,/,/,-1%,?,/,/
O=C(COc1ccccc1F)Nc1ccccc1C(=O)OCc1cc(=O)n2nc(C3CC3)sc2n1,/,/,14%,8%,/,/
CC1CCC2C(=O)N(c3ccc(NC4CCN(Cc5ccccc5)CC4)c([N+](=O)[O-])c3)C(=O)C2C1 (stereo unspecified),17%,12µM*,6%,3%,18%,0%
CC1C(=O)CCN(C(C)(C)C)C1C (stereo unspecified),-15%,?,?,1%,8.3µM*,-7%
O=C(N/N=C/c1ccc(Cl)c([N+](=O)[O-])c1)c1cnccn1,-29%,-2%,-1%,-5%,5%,21%
COC(=O)C1=C(CSc2nc3c(cc2C#N)CN(C)CC3)OC(N)=C(C#N)C1c1ccccc1F (stereo unspecified),66%,?,-12%,0%,12µM*,1%
Cc1ccccc1-n1ccnc1SCC(=O)NC1CCCC1,-2%,5%,?,0%,1%,7%
COc1ccc(CN2C(=O)c3ccccc3C2C(=O)NCC2CCCO2)c(OC)c1 (stereo unspecified),5%,-9%,-12%,25%,4.7µM*,0%
CCC(C(=O)Nc1cc(F)ccc1F)n1nc(C)c2c(C)n(-c3ccc(C)cc3)nc2c1=O (stereo unspecified),1%,?,-4%,1%,8.3µM*,1%
CC1CCN(C(c2cccs2)c2nnnn2Cc2ccccc2)CC1 (stereo unspecified),-19%,/,?,11%,2.6µM*,-29%
CC(C)Nc1nnc(SCC(=O)Nc2ccc3c(c2)C(=O)c2ccccc2C3=O)s1,10µM*,41%,2%,-4%,?,-15%
